Experimental data reported in PubChem BioAssay (NCI).
The panel holds about 83,000 compounds, 20% with a hit somewhere; the sample as a whole holds those more often.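 Activity criterion: percent growth below 10, measured after cells in 96-well plates were exposed to a single compound concentration for 48 hours.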 Values without a mark were called inactive. The source made the active and inactive calls.

Tests used:
Assay in all cases: NCI-60 one-dose screen, 48 h (100 = growth as untreated, 0 = no growth, -100 = all killed)
Settings in all cases: 10 µM unless noted
[1] = system: HCT-15 colon
[2] = system: HT29 colon
[3] = system: SNB-19 CNS
[4] = system: U251 CNS
[5] = system: PC-3 prostate
[6] = system: SK-MEL-5 melanoma
[7] = system: UACC-62 melanoma
[8] = system: SK-MEL-28 melanoma
[9] = system: EKVX NSCLC
[10] = system: SN12C renal
[11] = system: UO-31 renal
[12] = system: TK-10 renal
[13] = system: ACHN renal
[14] = system: CAKI-1 renal
[15] = system: A498 renal
[16] = system: CCRF-CEM leukemia
[17] = system: MOLT-4 leukemia
[18] = system: LOX IMVI melanoma
[19] = system: SK-MEL-2 melanoma
[20] = system: SNB-75 CNS

| SMILES | growth [1] | growth [2] | growth [3] | growth [4] | growth [5] | growth [6] | growth [7] | growth [8] | growth [9] | growth [10] | growth [11] | growth [12] | growth [13] | growth [14] | growth [15] | growth [16] | growth [17] | growth [18] | growth [19] | growth [20] [%] |
| --- | --- | --- | --- | --- | --- | --- | --- | --- | --- | --- | --- | --- | --- | --- | --- | --- | --- | --- | --- | --- |
| Cc1ccc(C(=O)Nc2cc(-n3ccnc3C)cc(C(F)(F)F)c2)cc1C#Cc1cnc2cccnn12 | 5.01% (active) | -16.8% (active) | 30.3% | 22.1% | 8.32% (active) | -67.6% (active) | -40% (active) | -32.4% (active) | 3.81% (active) | -8.57% (active) | 0.162% (active) | 11.6% | -6.55% (active) | -41.4% (active) | -18.4% (active) | 5.01% (active) | 4.23% (active) | – | – | – |
| COc1ccc(SC2c3cc(OC)ccc3Oc3nc(N)c(C#N)c(N)c32)cc1 (stereo not given) | 80.5% | 97.4% | 71.7% | 65.3% | 42.4% | 60.4% | 65.5% | 111% | 76.3% | 73.7% | 39.7% | 110% | 76.3% | 79.1% | 107% | 4.16% (active) | 55.4% | 5.16% (active) | 94.5% | – |
| O=C(N/N=C/c1ccoc1)c1[nH]c2ccc(Br)cc2c1-c1ccccc1 | -100% (active) | -50.2% (active) | -97.5% (active) | -81.5% (active) | -37.3% (active) | -97.2% (active) | -99.6% (active) | -93.7% (active) | -97.6% (active) | -95.8% (active) | -82.5% (active) | -82.5% (active) | -100% (active) | -99.6% (active) | – | -12.1% (active) | -5.76% (active) | -100% (active) | -84.5% (active) | – |
| COc1c(F)ccc(C(=O)Nc2ccc3nc(NC(=O)C4CCCN(S(=O)(=O)c5ccc(C(C)(C)C)cc5)C4)sc3c2)c1F (stereo not given) | 63.3% | 55.4% | 78.2% | 58.8% | 45.8% | 66.5% | 55.9% | 81.3% | 59% | 57% | 44.3% | 93.6% | 63.4% | 69.3% | 84.7% | 57.9% | 29.7% | – | 71.3% | – |
| C[C@@H]1CN(c2ccc3ncc(C#Cc4cncc(C(=O)Nc5ccc(CN6CCN(C)CC6)c(C(F)(F)F)c5)c4)n3n2)C[C@@H](C)O1 | -91% (active) | -60.5% (active) | -99.8% (active) | -68.8% (active) | -54.9% (active) | -99.6% (active) | -65.6% (active) | – | -96% (active) | -66.5% (active) | -99.3% (active) | -98% (active) | -95.3% (active) | -95.3% (active) | -99% (active) | -36% (active) | 4.86% (active) | -96.8% (active) | – | – |
| COc1ccc(OC)c(Cn2cc(C#N)c(N)c2C(=O)c2ccc(Br)cc2)c1 | 26.2% | 4.97% (active) | 55.3% | – | 66% | 26.6% | 29.9% | 54.3% | 58.2% | 64.4% | 34.6% | 62.4% | 84.9% | 45.2% | 86.7% | 44.3% | 20.4% | 49.6% | 4.44% (active) | – |
| Clc1ccc(Nc2nnc(-c3c[nH]c4ccccc34)o2)cc1 | 40.4% | 88.6% | 85.5% | 76.4% | 60.7% | 87.6% | 65.4% | 91.1% | 55.3% | 53.6% | 49.7% | 121% | 74.4% | 50.8% | 120% | 10.9% | 9.41% (active) | – | 95.8% | – |
| CCOc1ccc(-c2cc(-c3cc(C(C)C)c(O)cc3C)nn2-c2ccc(S(N)(=O)=O)cc2)cc1 | 4.81% (active) | 98.5% | – | 27.8% | 42.4% | 26.3% | 24% | 58.5% | 30.9% | 30.6% | 48.6% | 84.2% | 54.1% | 58.7% | 98.3% | 11.3% | 11.6% | 17.9% | 54.5% | – |
| O=C(Cc1c(-c2ccccc2[N+](=O)[O-])n(-c2ncnc3c2c(-c2ccccc2)c(-c2ccccc2)n3Cc2ccccc2)[nH]c1=O)c1ccc(Cl)c(Cl)c1 | 46.9% | 18.4% | – | 28.1% | 8.7% (active) | -45.3% (active) | -9.59% (active) | 27.8% | 14.6% | 12.6% | 41.7% | 38.5% | 25.4% | 9.03% (active) | 56.1% | 13.2% | 24.1% | 14.9% | -22.4% (active) | – |
| Cc1cc(N=C(N)c2ccccc2)ccc1OCCCCCCCCn1ccnc1 | 7% (active) | – | 19.3% | – | 27.8% | – | -3.8% (active) | -68.5% (active) | 20.7% | 12.7% | -30.2% (active) | 32.9% | 9.56% (active) | 20.2% | 64.6% | 12.3% | 14.1% | -80.7% (active) | -28.2% (active) | 12.5 |
| N#Cc1c(-c2ccc(F)cc2)nc(SCc2ccccc2)nc1N1CCNCC1 | -87.9% (active) | -70.7% (active) | -81.4% (active) | -95.8% (active) | -51.6% (active) | -100% (active) | -97.3% (active) | -96.3% (active) | -98.3% (active) | -93.5% (active) | -82.7% (active) | -88.3% (active) | -99% (active) | – | -13.8% (active) | -3.47% (active) | -0.64% (active) | -93.6% (active) | -82.9% (active) | – |
| Cc1ccc(C2CC(c3ccc(NC(=S)Nc4ccccc4)cc3)=NN2c2ccc(S(N)(=O)=O)cc2)cc1 (stereo not given) | 4.26% (active) | 1.32% (active) | 23.1% | 5.8% (active) | 7.16% (active) | 27.9% | 17% | -57.7% (active) | 9.1% (active) | 28.3% | 3.53% (active) | 21.6% | -33.2% (active) | -10.6% (active) | – | 14.5% | 25.8% | 14.9% | 13.4% | – |
| Fc1ccc(Nc2nnc(-c3c[nH]c4ccccc34)o2)cc1 | 66.7% | 102% | – | 84.8% | 70.8% | 91.4% | 77.8% | 106% | 56.5% | 56.2% | 44.4% | 123% | 77.5% | – | – | 16.3% | 29.6% | 72.2% | 96.7% | – |
| CN1C(=O)C2(C(C#N)=C(c3ccc(Cl)cc3)Nc3c2c(-c2ccccc2)nn3-c2ccccc2)c2ccccc21 (stereo not given) | 87.6% | 85.2% | – | 102% | 85.8% | 88.1% | 69.5% | 94.2% | 80.7% | 86.3% | 71.7% | 103% | 89.5% | 71% | 144% | 75.6% | 64.4% | 55.3% | 89.8% | – |
| COC(=O)c1c(C(=O)OC)c2c3ccccc3c3ccccc3n2c1C(=O)C(F)(F)F | 101% | 103% | 102% | 105% | 72.4% | 93.7% | – | 103% | 98.2% | 92.7% | 65.9% | 113% | 93.7% | 64.8% | 138% | 98.2% | 117% | 87.7% | 94.4% | – |
| COc1ccc(C(=O)NNC(=O)CSc2nc3sc4c(c3c(=O)n2-c2ccc(Cl)cc2)CCCC4)cc1 | 76.3% | 91.2% | 63.3% | 42.3% | 80.6% | 46.8% | 26.1% | 72.5% | 55.1% | 29.5% | 65.1% | 143% | 85.7% | 74% | 124% | 70.4% | 63.7% | 55.5% | 92.2% | – |
| NC(=Nc1ccc(OCCCCCCCCn2cnnn2)cc1)c1ccccc1 | 14.6% | – | – | – | 36.2% | – | 28.3% | – | 40% | 27% | 41.6% | 64.8% | 32.3% | 35.2% | 114% | 19.6% | 20.9% | 23% | 21% | 45.4 |
